Screens as filed in PubChem BioAssay.
Lmaj promast = Leishmania major promastigote growth inhibition; Leishmania major promastigotes, resazurin fluorescence viability; AID 1063; 200,000 tested, 9% active; inhibition, % at 10 µM; in the data active = inhibition above about 50%;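 note: promastigotes grown with compound for 44 hours at 28 °C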
INS promoter inh = TRM-6 insulin promoter activity inhibition. TRM-6 cells (human fetal islet line), insulin promoter-eGFP reporter, imaging; reporter expression induced with tamoxifen. inhibition, % at 2 µM. 130,000 tested, 0.9% active. AID 1273;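 active = inhibition above the mean plus 3 SD, with well images judged a real hit on visual review, cut at about 60% in these data, passing the limit was not always enough; inconclusive = inhibition over the cutoff but images rejected on review; inactive = inhibition not above the cutoff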
Insulin prom up = MIN6 insulin promoter up-regulation. MIN6 insulin promoter-GFP reporter, high-content imaging; stronger effect = higher value. z-score at 5 µM. AID 1625. 190,000 tested, 0.3% active;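 active = z-score above 3 at 5 µM with at least 500 cells counted in the well; inconclusive = wells under 500 cells, flagged as cytotoxic or low count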
WT yeast gro inh = growth inhibition of WT yeast, mitochondrial fusion screen; mitochondrial fusion phenotypic screen, WT strain; inhibition, % at 10 µM; 190,000 tested, 2.1% active; AID 1362; in the data active = inhibition above about 58%; tested in S. cerevisiae
ROMK primary = human ROMK K+ channel modulation, primary screen; P48048; Tet-inducible ROMK, thallium flux fluorescence; actives lie on both sides; B-score at 10 µM; 130,000 tested, 2% active;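 active = signal ratio slope over the read window, or its plate-corrected B-score, at least 3 SD from the plate mean, either direction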;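 note: B-score of the F/F0 ratio slope over 7 to 12 s after thallium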
Cl transport mod = KCC2 (human) Cl- transport modulation | KCC2 cells, thallium flux FluoZin-2 fluorescence | B-score of Tl+ flux slope (higher = more flux/activation; lower = inhibition) at 10 µM | 190,000 tested, 2.2% active | AID 1456;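 active = thallium flux slope and its plate-corrected score both differing from the plate sample mean at a set confidence after two filtering rounds, in either direction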;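 note: slope of fluorescence scaled to starting intensity during 10 to 20 s after thallium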
Target sequence (Q9H2X9 whole entry, looked up): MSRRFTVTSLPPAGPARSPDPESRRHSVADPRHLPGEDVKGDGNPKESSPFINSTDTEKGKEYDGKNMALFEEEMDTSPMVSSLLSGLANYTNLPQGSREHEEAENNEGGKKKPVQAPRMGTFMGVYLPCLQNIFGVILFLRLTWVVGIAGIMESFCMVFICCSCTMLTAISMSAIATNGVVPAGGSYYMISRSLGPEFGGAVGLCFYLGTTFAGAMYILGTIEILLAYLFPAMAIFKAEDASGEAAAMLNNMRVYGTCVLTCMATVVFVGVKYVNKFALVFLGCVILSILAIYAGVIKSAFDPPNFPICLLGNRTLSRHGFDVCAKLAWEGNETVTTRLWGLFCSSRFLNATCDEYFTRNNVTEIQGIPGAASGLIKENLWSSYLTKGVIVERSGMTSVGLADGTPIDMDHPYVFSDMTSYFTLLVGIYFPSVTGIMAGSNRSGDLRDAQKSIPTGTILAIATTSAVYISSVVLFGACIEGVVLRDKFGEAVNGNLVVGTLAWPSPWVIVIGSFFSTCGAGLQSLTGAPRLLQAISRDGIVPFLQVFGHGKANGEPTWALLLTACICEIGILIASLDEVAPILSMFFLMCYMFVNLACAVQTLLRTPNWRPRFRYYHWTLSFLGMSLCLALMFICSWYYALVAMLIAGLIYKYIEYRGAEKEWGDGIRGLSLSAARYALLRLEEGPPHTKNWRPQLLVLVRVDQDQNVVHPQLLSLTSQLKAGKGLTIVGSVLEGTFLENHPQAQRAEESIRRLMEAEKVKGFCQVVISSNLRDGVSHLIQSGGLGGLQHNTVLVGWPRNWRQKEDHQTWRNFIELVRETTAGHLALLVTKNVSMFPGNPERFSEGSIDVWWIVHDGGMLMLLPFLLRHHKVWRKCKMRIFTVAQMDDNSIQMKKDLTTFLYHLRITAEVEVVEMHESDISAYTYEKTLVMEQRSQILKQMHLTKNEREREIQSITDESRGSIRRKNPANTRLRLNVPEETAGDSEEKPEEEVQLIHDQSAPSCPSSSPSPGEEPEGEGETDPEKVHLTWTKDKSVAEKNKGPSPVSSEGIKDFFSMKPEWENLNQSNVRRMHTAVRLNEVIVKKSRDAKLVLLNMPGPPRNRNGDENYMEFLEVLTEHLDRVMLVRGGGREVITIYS
KCC2 sec1 = confirmation of human KCC2 transport modulators; 3,700 tested, 15% active; shares compounds with Cl transport mod; normalised thallium flux (F/F0 slope) at 10 µM; HEK293-KCC2, thallium flux, FluoZin2 fluorescence; stronger effect = higher value;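 active = thallium flux slope above the same plate's solvent-only control mean plus 3 SD; inconclusive = the two replicate wells disagree; inactive = no significant difference from solvent-only control wells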
KCC2 bumet counter = bumetanide-insensitive thallium flux in KCC2 cells with ouabain, counter-screen; shares compounds with Cl transport mod; HEK293-KCC2 + bumetanide/ouabain, thallium flux FluoZin2; stronger effect = higher value; normalized thallium flux at 10 µM; 3,700 tested, 49% active; AID 1714;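 active = thallium entry rate above the same plate's blocked-transporter control wells by more than 3 SD; inconclusive = the two repeat wells disagree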;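 note: raw slope of fluorescence over initial fluorescence between 10 and 20 s after thallium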
KCC2 secondary2 = KCC2 (human) modulation, second secondary assay. shares compounds with Cl transport mod. HEK293-KCC2, thallium flux FluoZin2 fluorescence; actives lie on both sides; F/F0 rise rate, 10–20 s post-thallium. normalized thallium flux at 10 µM. 3,700 tested, 23% active;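 active = thallium flux slope more than 3 SD above or below the plate's solvent-only control mean, mostly below; inconclusive = the two repeat wells disagreed; inactive = no significant shift from solvent-only controls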;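 note: raw slope with 0.1% DMSO as baseline and bumetanide as block control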
HEK counter1 = counter-screen for KCC2 modulators: effect in parental HEK293 cells. shares compounds with Cl transport mod. thallium flux FluoZin2, ouabain; baseline-ratio fluorescence slope, 10–20 s after thallium. thallium flux rate (normalised fluorescence) at 10 µM. 3,700 tested, 46% active;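 active = thallium flux rate significantly above the same plate's solvent-only control wells, beyond their mean plus 3 SD; inconclusive = the two replicate wells gave conflicting results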
KCC2 retest ouab = KCC2 (human) modulation, ouabain retest. AID 1717. HEK293-KCC2, thallium flux FluoZin2 fluorescence; bidirectional: low = inhibitor, high = activator. shares compounds with Cl transport mod. 3,700 tested, 48% active. raw Tl+ flux slope (below DMSO = inhibition, above = activation) at 10 µM;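 active = thallium flux slope beyond 3 SD from same-plate DMSO control mean in most replicates, usually higher, sometimes lower; inconclusive = repeat tests gave conflicting results; inactive = no significant difference from controls in most replicates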;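 note: slope of initial-normalized fluorescence between seconds 10 and 20 after thallium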
HEK counter2 = acts in parental HEK cells, second KCC2 counter-screen; AID 1718; thallium flux slope at 10 µM; shares compounds with Cl transport mod; 3,700 tested, 33% active; HEK293 parental, thallium flux FluoZin-2 fluorescence slope;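 active = thallium flux slope above the same plate's solvent-control mean plus 3 SD in both duplicate wells; inconclusive = duplicate wells that disagreed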;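 note: run without ouabain in cells lacking the KCC2 cotransporter; slope of fluorescence scaled to its starting value between 10 and 20 s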
An asterisk follows results filed as active; ? = inconclusive; / = not tested or not shown. Compounds with a hit are over-represented: about 12% of the library has one in this group of screens.

SMILES	Lmaj promast	INS promoter inh	Insulin prom up	WT yeast gro inh	ROMK primary	Cl transport mod	KCC2 sec1	KCC2 bumet counter	KCC2 secondary2	HEK counter1	KCC2 retest ouab	HEK counter2
CCOC(=O)c1ccc(NC(=O)CCOc2ccc(OC)cc2)cc1	-5	-7	0.43	8	0.58	/	0.0058	0.0047	0.03	0.0072	0.018	0.011
Cc1onc(-c2ccccc2Cl)c1C(=O)NC(=S)Nc1ccc(C(C)C)cc1	/	/	-0.14	/	/	9.9*	0.0076	0.013*	0.029	0.014*	?	0.013*
COc1cc(/C=N/NC(=O)c2ccc(CSc3nncn3C)cc2)cc(OC)c1O	-4	27	/	-8	0.024	0.67	/	/	/	/	/	/
CNC(=O)NC(=O)COc1c(F)c(F)cc(F)c1F	-5	/	0.32	2	/	0.58	/	/	/	/	/	/
O=S(=O)(CCCc1ccccc1)c1ncn[nH]1	-8	56	-0.58	3	/	4.7*	0.007	0.0044	0.031	0.0065	0.017	0.0093
O=[N+]([O-])c1cccc(-c2cn(-c3ccccc3)c(=S)[nH]2)c1	-10	-21	0.59	8	0.51	16*	0.014*	0.037*	0.038	0.021*	?	0.014*
CCOC(=O)c1cnn(-c2ncnc3c2cnn3C)c1N	/	/	/	/	0.78	0.49	/	/	/	/	/	/
C=CCNC(=O)NC(=O)CSc1nc2cc([N+](=O)[O-])ccc2n1-c1cccc(C(F)(F)F)c1	-3	10	-0.42	1	-0.32	7.6*	0.0079	0.014*	0.032	0.011*	?	0.0095
CN(Cc1ccccc1)C(=O)COC(=O)c1ccc(Cl)c(N)c1	-6	/	-0.07	-3	/	-3.9*	0.0073	0.0057	0.037	0.004	0.016*	0.01
Cc1nn(-c2ccccc2)nc1C(=O)NNC(=O)c1ccc(C(F)(F)F)cc1	/	/	0.67	/	1.6	22*	0.023*	0.097*	0.035	0.035*	0.055*	0.017*
Cc1ccc(C)c(C(=O)NC(C)CCc2ccccc2)c1 (stereo not given)	3	-36	-0.58	3	-0.013	-3.5*	0.0075	0.0044	0.025*	0.0074	?	0.01
CCOC(=O)c1c(NC(=O)c2cc3n(n2)C(C(F)(F)F)CC(c2ccccc2)N3)sc(C)c1C (stereo not given)	-4	/	-0.13	-5	0.61	-0.2	/	/	/	/	/	/
CN(C)S(=O)(=O)c1cccc(-c2csc(N/N=C/c3ccco3)n2)c1	/	/	-0.31	/	/	0.18	/	/	/	/	/	/
COC(=O)c1ccccc1NC(=S)NC(=O)COc1ccc(C(C)C)cc1	2	22	/	-4	0.28	9.7*	0.011	0.017*	0.035	0.019*	0.036*	0.012
Cc1cc(O)c(-c2ccno2)cc1Cl	-11	-56	-0.42	13	-0.11	-1.1	/	/	/	/	/	/
CC(=O)NC(=S)NNC(=O)CCc1ccccc1	20	22	0.33	0	0.47	0.87	/	/	/	/	/	/
CCCCn1c(SCC(=O)Nc2ccc3c(c2)CCC3)nc2ccccc2c1=O	69*	-6	1.1	-20	/	9*	0.0061	0.014*	0.036	0.017*	?	0.02*
CCCS(=O)(=O)n1nc(-c2ccc(C)cc2)cc1N	-4	/	-0.81	1	/	/	/	/	/	/	/	/
O=C(COc1ccc(Br)cc1)N(CCO)CCO	-2	/	0.05	-9	-0.84	0.22	/	/	/	/	/	/
